The nature of assay [1]: High Content Imaging Cell-Based qHTS for Inhibitors of the mTORC1 Signaling Pathway in MEF Cells (AID 2667). Further: potency means the concentration at half of the fitted maximal effect. An outline of the steps: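 Tsc2-/-, p53-/- MEFs stably re-expressing WT Tsc2, grown in DMEM + 10% FBS, were treated with compounds for 24 hrs at 37 degree Celsius, fixed, and stained with Alexa-488 phospho-rpS6 Ser235/236 antibody plus Hoechst; results given as % positive cells.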

A short description of assay [2]: Validation screen for small molecules that induce DNA re-replication in MCF 10A normal breast cells (AID 463097). Further: nearly all actives have a fitted effect of over 60% in size. Further: potency means the concentration at half of the fitted maximal effect. In a few lines:
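Readout: Hoechst nuclear fluorescence intensity, 405 ex / 500-530 em, by scanning plate imager; re-replication scored as increase in nuclei with elevated DNA content. Cells exposed to compound 48 hr, 37 C, 5% CO2 beforehand.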

Assay [3] concerns the target Ubiquitin carboxyl-terminal hydrolase 2 (Homo sapiens) (UniProt O75604). The assay is described as follows: qHTS Validation Assay for Inhibitors of Ubiquitin-specific Protease USP2a Using CHOP2 as the Reporter (AID 463106). An outline of the steps:
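Readout was coupled fluorescence (Ex 485/Em 531 nm), read 60 min after adding 25 nM final Ub-CHOP2 and 25 nM reporter substrate. Beforehand, 10 nM final USP2 core had 30 min at RT with compound in pH 8.0 buffer. Curves were fitted after normalization to NEM and flagged for artifacts using time-zero reads.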

For assay [4], the target named is DNA polymerase III PolC-type (Bacillus subtilis (strain 168)) (UniProt P13267). Description: qHTS Validation Assay for the Inhibitors of DNA Replication in Gram-Positive Bacteria (AID 485295). Further: potency means the concentration at half of the fitted maximal effect. In a few lines: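 Reconstituted B. subtilis holoenzyme (Pol III, beta clamp, SSB, primase) was preincubated with compound at room temperature, then given single-stranded circular M13Gori plus dNTPs and NTPs. EDTA-containing PicoGreen stopped the reaction, and dsDNA product was read by fluorescence.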

Assay [5] deals with Tumor susceptibility gene 101 protein (Homo sapiens) (UniProt Q99816). The assay is described as follows: qHTS Validation Assay for Iinhibitors of HIV-1 Budding by Blocking the Interaction of PTAP/TSG101 (AID 485342; calls by dose curve). In a few lines: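 Tsg101 binding domain (10 uM final) in pH 7.5 HEPES/NaCl/Tween 20/EDTA/TCEP buffer was mixed with pin-transferred compounds, then FITC-labeled PTAP peptide (50 nM final) was added; after 20 min at r.t., fluorescence polarization was read.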

Assay [6] has as its target Beta-2 adrenergic receptor (Homo sapiens) (UniProt P07550). The assay is described as follows: qHTS validation assay of beta-arrestin-biased ligands of beta2-adrenergic receptor (AID 485366). An outline of the steps: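 Compound series up to 46 microM applied to beta2-AR/beta-arrestin Tango cells, 18 hr, 37 degrees C, 5% CO2. Read-out: tTA-driven luciferase luminescence, converted to %Activity; concentration-response curves assigned curve classes.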

The nature of assay [7]: Cytometry Cell-Based qHTS for Inhibitors of the mTORC1 Signaling Pathway in MEF cells (AID 2668).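 Further: Tsc2-/- p53-/- mouse embryonic fibroblasts stably re-expressing wild-type Tsc2; percent cells positive for phospho-rpS6 Ser235/236 relative to propidium iodide stain; series mostly up to about 38 µM.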 In a few lines:
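WT MEFs (Tsc2-/-, p53-/- stably re-expressing WT Tsc2) in DMEM + 10% FBS received compounds 24 hrs after plating, for 24 hrs at 37 degree Celsius. Fixed cells stained with Alexa-488 anti-phospho-rpS6 Ser235/236 and propidium iodide; laser-scanning cytometry read-out.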

Assay [8] is described as follows: qHTS Validation Assay to Find Inhibitors of Chronic Active B-Cell Receptor Signaling (AID 485345; active means well fitted curve in the direction sought with a large enough effect in the main read-out, with a control signal flat, not every such curve was filed as active; further: potency means the concentration at half of the fitted maximal effect). An outline of the steps: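 Read-out: ratio of filter-corrected green (IkappaBalpha fusion) to red (native) luciferase signal in doxycycline-induced TMD8 cells after 4 h at 37C. Titration spanned 46 uM–3 nM; Data were normalised to basal cells and 10 uM MG-132 wells.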

In assay [9] the target is ATP-dependent 6-phosphofructokinase (Trypanosoma brucei brucei) (UniProt O15648). The assay is described as follows: qHTS Validation Assay to Find Inhibitors of T. brucei phosphofructokinase (AID 485368). The note with it: outcome: dose series up to 57.5 µM. An outline of the steps:
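qHTS format, up to 57 uM. PFK 1.25 nM; F6P 0.5 mM; ATP 0.1 mM; 5 mM MgCl2, 0.01% Tween20, 0.1% BSA; 0.1 M TEA pH 8.0; 45 min RT; ADP-Glo readout; no-enzyme control = full inhibition.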

This note sets out measurements from PubChem BioAssay (NCATS).

The structures appear in SMILES notation. Records with an inconclusive call do not appear. Calls of active or inactive are those of the source. Unless noted, the call rests on the fitted dose curve; in most records, active means well fitted curve in the direction sought with a large enough effect; inconclusive means small, poorly fitted or top-dose-only effect, or another doubt; inactive means no such curve, though single readings can be large; an effect the other way counts as inactive or inconclusive.

Chain of Tumor susceptibility gene 101 protein (Homo sapiens) (Q99816 whole entry, looked up, the tested form may be a part): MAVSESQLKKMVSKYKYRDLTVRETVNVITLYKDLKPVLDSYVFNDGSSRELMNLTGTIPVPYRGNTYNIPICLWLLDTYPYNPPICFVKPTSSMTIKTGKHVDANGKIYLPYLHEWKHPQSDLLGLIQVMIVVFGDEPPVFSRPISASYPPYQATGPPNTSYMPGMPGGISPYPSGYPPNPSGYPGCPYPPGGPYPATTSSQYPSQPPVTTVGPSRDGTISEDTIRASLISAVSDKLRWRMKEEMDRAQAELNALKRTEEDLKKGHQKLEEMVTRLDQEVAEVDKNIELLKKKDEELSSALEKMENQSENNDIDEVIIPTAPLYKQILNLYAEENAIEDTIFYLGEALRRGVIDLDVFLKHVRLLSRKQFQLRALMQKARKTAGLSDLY
Chain of DNA polymerase III PolC-type (Bacillus subtilis (strain 168)) (P13267 whole entry, looked up): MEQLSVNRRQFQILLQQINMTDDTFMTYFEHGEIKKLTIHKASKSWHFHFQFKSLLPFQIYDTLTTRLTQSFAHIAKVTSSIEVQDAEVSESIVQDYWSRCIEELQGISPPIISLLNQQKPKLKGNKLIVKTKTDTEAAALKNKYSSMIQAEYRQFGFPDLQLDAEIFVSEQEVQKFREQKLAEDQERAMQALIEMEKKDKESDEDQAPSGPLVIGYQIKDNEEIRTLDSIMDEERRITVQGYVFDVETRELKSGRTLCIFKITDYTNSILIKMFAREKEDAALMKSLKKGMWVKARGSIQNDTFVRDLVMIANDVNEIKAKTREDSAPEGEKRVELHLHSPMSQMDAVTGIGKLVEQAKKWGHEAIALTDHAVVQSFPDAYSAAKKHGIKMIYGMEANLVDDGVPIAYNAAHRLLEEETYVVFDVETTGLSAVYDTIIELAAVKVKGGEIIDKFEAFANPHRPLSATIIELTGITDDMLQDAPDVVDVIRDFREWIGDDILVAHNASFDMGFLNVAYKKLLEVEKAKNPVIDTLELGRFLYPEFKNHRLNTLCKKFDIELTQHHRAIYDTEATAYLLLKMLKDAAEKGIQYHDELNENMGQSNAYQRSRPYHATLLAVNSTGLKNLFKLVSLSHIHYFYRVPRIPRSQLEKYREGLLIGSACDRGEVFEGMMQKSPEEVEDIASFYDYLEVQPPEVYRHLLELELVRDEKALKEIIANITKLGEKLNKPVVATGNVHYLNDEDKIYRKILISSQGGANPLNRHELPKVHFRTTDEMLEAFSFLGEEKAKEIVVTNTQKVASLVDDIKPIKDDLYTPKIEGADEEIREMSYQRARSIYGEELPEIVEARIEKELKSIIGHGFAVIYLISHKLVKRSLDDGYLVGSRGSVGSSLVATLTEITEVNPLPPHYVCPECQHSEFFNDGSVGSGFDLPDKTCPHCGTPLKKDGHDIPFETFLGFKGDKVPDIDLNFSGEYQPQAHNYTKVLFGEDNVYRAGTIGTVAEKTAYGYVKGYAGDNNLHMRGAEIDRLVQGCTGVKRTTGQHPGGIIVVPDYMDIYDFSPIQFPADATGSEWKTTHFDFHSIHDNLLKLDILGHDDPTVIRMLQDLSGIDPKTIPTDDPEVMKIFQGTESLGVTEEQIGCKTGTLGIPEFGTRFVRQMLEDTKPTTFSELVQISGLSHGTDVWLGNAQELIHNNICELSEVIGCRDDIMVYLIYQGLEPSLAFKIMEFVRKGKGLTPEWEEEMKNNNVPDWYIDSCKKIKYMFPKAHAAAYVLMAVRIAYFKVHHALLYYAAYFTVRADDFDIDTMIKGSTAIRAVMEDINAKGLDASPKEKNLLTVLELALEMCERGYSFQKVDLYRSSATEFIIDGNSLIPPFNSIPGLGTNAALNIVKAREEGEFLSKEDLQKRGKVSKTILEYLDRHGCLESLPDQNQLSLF
Chain of Beta-2 adrenergic receptor (Homo sapiens) (P07550 whole entry, looked up): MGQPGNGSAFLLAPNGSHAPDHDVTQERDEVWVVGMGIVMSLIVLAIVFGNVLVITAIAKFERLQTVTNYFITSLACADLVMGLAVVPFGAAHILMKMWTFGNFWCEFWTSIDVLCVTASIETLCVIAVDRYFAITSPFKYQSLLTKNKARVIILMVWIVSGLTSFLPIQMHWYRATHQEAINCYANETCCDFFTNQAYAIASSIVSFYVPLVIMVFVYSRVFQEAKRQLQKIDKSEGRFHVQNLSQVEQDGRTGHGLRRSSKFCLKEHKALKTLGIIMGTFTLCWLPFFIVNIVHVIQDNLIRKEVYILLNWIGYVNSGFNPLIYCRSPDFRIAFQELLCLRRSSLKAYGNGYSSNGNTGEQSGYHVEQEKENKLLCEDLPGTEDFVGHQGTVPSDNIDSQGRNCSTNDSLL
Chain of ATP-dependent 6-phosphofructokinase (Trypanosoma brucei brucei) (O15648 whole entry, looked up): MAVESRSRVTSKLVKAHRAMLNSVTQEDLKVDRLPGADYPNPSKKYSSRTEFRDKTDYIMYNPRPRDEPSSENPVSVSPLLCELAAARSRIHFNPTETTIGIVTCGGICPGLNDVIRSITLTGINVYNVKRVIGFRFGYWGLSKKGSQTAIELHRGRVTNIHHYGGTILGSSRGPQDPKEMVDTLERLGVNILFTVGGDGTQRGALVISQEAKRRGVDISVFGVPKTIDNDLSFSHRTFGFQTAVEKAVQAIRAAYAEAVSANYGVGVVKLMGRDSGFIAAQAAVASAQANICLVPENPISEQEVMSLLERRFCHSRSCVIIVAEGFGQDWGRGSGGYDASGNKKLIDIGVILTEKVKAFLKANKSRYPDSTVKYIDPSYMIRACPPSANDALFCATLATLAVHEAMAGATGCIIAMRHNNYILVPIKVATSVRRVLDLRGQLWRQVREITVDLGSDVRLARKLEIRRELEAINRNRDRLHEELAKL
Chain of Ubiquitin carboxyl-terminal hydrolase 2 (Homo sapiens) (O75604 whole entry, looked up): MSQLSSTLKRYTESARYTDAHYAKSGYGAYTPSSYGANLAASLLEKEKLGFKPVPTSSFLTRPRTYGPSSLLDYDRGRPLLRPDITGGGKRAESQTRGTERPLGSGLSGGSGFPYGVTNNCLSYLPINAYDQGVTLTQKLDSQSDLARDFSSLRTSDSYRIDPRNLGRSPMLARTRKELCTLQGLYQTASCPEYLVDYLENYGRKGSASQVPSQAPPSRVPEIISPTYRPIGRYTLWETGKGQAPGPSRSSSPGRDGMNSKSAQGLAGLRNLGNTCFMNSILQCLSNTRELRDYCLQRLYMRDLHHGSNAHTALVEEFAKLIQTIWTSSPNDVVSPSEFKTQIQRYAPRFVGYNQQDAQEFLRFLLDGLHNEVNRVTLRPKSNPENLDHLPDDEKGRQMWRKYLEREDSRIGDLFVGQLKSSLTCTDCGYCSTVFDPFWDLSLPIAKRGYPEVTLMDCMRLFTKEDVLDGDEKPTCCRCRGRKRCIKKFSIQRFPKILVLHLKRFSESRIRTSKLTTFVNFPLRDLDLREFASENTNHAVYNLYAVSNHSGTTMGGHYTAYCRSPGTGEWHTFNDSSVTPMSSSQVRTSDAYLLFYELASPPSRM

With `OCCN1CCN(CC/C=C2/c3ccccc3Sc3ccc(C(F)(F)F)cc32)CC1`, the Potency result in assay [1] and in [4] was “inactive” throughout. The Potency in [2] is 12.6 µM (active). The compound was classed as inactive in assay [3], in assay [5] and in assay [6].
As for `CN(C)C(=O)Oc1cccc([N+](C)(C)C)c1`, the Potency result in assay [1], in [7], in assay [2], in assay [4] and in assay [8] was “inactive” in each case. For the same compound, the compound was classed as inactive in assay [3], in assay [6] and in [9].
With `CC(C)NCC(O)c1cc(O)cc(O)c1` (configuration not stated), the Potency entry in assay [1], in assay [7], in [2], in [4] and in assay [8] was “inactive” in each case. Further, the call in assay [3], in [5] and in [9] was inactive.
For `C=CCc1ccccc1OCC(O)CNC(C)C` (configuration not stated), the Potency entry in assay [1], in assay [7], in assay [2], in [4] and in assay [8] was “inactive” throughout. Also, the result in assay [3] was inactive.
For `CC(=O)[C@]1(O)Cc2c(O)c3c(c(O)c2[C@@H](O[C@H]2C[C@H](N)[C@H](O)[C@H](C)O2)C1)C(=O)c1ccccc1C3=O`, the Potency in assay [1] is 0.414 µM (active); in assay [4] it was 1.06 µM (active). The Potency result in assay [2] was “inactive”. Besides, the result in assay [6] was inactive.
Regarding `CCC(=O)c1ccc2c(c1)N(CCCN(C)C)c1ccccc1S2`, the Potency in assay [1] is 16.5 µM (active). Also, the outcome in [3], in [5], in assay [6] and in assay [9] was inactive. Also, the Potency entry in assay [4] and in assay [8] was “inactive” each time.
With `COCCCC/C(=N\OCCN)c1ccc(C(F)(F)F)cc1`, the Potency entry in assay [1], in assay [7], in assay [2] and in assay [4] was “inactive” throughout. Further, the compound was called inactive in assay [3], in [5] and in assay [6].
On to `Brc1c(NC2=NCCN2)ccc2nccnc12`, for which the Potency result in [1], in assay [7], in assay [2] and in assay [4] was “inactive” throughout. In addition, the outcome in [3], in assay [6] and in assay [9] was inactive.
`NC1=NCC2c3ccccc3Cc3ccccc3N12` (configuration not stated): the Potency entry in assay [1], in assay [7], in [4] and in assay [8] was “inactive” each time. The call in assay [3], in [5], in assay [6] and in assay [9] was inactive.
For the compound `Cc1nc2c([nH]1)c(=O)n(C)c(=O)n2Cc1ccco1`, the Potency entry in [1], in assay [7], in assay [2], in assay [4] and in assay [8] was “inactive” throughout. Further, the outcome in assay [3], in assay [5], in [6] and in assay [9] was inactive.
As for `CNCCC(Oc1ccccc1OC)c1ccccc1` (configuration not stated), the Potency result in assay [1], in [7], in assay [2], in assay [4] and in assay [8] was “inactive” in each case. The compound was called inactive in assay [3], in assay [5], in [6] and in assay [9].
For the compound `NC(N)=N/N=C/c1c(Cl)cccc1Cl`, the Potency entry in assay [1], in assay [2], in assay [4] and in [8] was “inactive” each time. Besides, the outcome in assay [3], in assay [5], in assay [6] and in assay [9] was inactive.
As for `CC1=C(C)C(=O)C(CCCCC#CCCCC#CCO)=C(C)C1=O`, the result in assay [3] and in [6] was inactive. The Potency entry in [4] is “inactive”. Also, in assay [8], the Potency is 16.4 µM (active).
Consider `Cc1nc2ccccn2c(=O)c1CCN1CCC(C(=O)c2ccc(F)cc2)CC1`, for which the Potency entry in [1], in assay [7], in assay [2], in assay [4] and in [8] was “inactive” throughout. Also, the compound was called inactive in [3], in assay [5], in assay [6] and in [9].
Regarding `c1ccc2c(c1)CCCC2C1=NCCN1` (configuration not stated), the Potency result in assay [1], in assay [7], in [2], in assay [4] and in assay [8] was “inactive” each time. Besides, the result in [3], in assay [5], in assay [6] and in [9] was inactive.
Consider `COC(=O)C1=C(C)NC(C)=C(C(=O)OCCN(C)Cc2ccccc2)C1c1cccc([N+](=O)[O-])c1` (configuration not stated), for which the Potency in assay [1] is 18.5 µM (active). Besides, the compound was classed as inactive in assay [3], in assay [6] and in assay [9]. Besides, the Potency result in assay [4] was “inactive”.
Turning to `CC(=O)Nc1nnc(S(N)(=O)=O)s1`, the Potency result in [1], in [7], in assay [2], in assay [4] and in [8] was “inactive” in each case. Further, the compound was classed as inactive in [3], in assay [5] and in assay [9].
In the case of `NC(=O)N1c2ccccc2C=Cc2ccccc21`, the Potency entry in assay [1], in assay [7], in assay [2], in assay [4] and in assay [8] was “inactive” in each case. Moreover, the call in [3], in assay [5], in assay [6] and in assay [9] was inactive.
As for `CCOC(=O)c1cnc2c(cnn2CC)c1NN=C(C)C`, the Potency entry in assay [1], in assay [7], in assay [2], in assay [4] and in assay [8] was “inactive” in each case. For the same compound, the result in [3], in [6] and in [9] was inactive.
`CCCCCCCC/C=C\CCCCCCCC(=O)NCc1ccc(O)c(OC)c1`: the result in assay [3], in [6] and in assay [9] was inactive. The Potency result in assay [4] and in assay [8] was “inactive” each time.
For `CC(C)(Oc1ccc(CCNC(=O)c2ccc(Cl)cc2)cc1)C(=O)O`, the Potency entry in assay [1], in assay [7], in assay [4] and in assay [8] was “inactive” throughout. Further, the outcome in assay [3], in [5], in assay [6] and in [9] was inactive.
